Source: ChEMBL document CHEMBL1961873, “Compounds: GSK PKIS; Assays: Nanosyn kinase panel” (2012)

Each molecule was assayed against Fibroblast growth factor receptor 1 (Homo sapiens) (UniProt P11362). Conditions: at 1 µM.
Chain of Fibroblast growth factor receptor 1 (Homo sapiens) (P11362 22-822 limits assumed): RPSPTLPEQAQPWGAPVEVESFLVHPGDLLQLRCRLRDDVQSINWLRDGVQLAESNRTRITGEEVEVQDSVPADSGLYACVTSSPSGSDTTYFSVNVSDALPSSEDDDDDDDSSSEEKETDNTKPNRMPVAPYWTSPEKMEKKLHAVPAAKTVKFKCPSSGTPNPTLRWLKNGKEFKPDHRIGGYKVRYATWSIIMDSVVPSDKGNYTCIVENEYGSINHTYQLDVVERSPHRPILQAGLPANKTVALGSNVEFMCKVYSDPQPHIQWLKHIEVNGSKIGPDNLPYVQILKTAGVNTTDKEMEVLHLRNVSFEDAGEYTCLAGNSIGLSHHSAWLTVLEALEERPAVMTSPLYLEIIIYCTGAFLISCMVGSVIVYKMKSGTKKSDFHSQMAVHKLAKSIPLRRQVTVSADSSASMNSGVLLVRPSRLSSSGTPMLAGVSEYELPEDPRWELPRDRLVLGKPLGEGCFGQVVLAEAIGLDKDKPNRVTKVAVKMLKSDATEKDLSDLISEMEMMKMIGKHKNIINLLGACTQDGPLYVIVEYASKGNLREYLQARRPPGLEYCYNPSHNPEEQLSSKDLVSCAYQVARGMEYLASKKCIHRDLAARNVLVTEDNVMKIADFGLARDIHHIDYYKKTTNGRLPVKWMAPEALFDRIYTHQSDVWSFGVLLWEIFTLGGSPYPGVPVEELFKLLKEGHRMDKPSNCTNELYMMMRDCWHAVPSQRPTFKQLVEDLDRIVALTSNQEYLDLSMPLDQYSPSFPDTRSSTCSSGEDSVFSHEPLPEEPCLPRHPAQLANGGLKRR

Compared with `Fc1cccc(COc2ccc(Nc3ncnc4sc(-c5cccs5)cc34)cc2Cl)c1`, `Fc1cccc(COc2ccc(Nc3ncnc4cc(-c5ccc[nH]5)sc34)cc2Cl)c1` is lower in inhibition: 5.02% for the first, 4.48% for the second.

Going from `CC1=C(C(=O)Nc2ccc3[nH]ncc3c2)C(c2ccc(F)cc2)NC(=O)N1` (stereo unspecified) to `CC1=C(C(=O)Nc2ccc3[nH]ncc3c2)C(c2ccc(Cl)c(Cl)c2)CC(=O)N1` (stereo unspecified), the inhibition rises from 6.58% to 8.25%.

Going from `CCn1c(-c2nonc2N)nc2c(N3CCCC3)nccc21` to `CCn1c(-c2nonc2N)nc2c(C#CC(C)(C)O)nc(CN3CCCC3)cc21`, the inhibition falls from -1.9% to -2.63%.

Compared with `NS(=O)(=O)c1ccc(N/N=C2\C(=O)Nc3ccc(C(=O)NCCc4c[nH]cn4)cc32)cc1`, `CC(C)=Cc1cccc2c1/C(=N/Nc1ccc(S(N)(=O)=O)cc1)C(=O)N2` is higher in inhibition: 12.1% for the first, 14.7% for the second.

First: COc1cc2ncn(-c3cc(O[C@H](C)c4ccccc4Cl)c(C(N)=O)s3)c2cc1OC
Second: COc1cc2ncn(-c3cc(O[C@@H](C)c4ccccc4Cl)c(C(N)=O)s3)c2cc1OC
The inhibition of the first is higher: 29.4% for the first, 17.2% for the second.

Going from `CN1CCC(C(=O)Nc2n[nH]c3nnc(-c4ccccc4)cc23)CC1` to `O=C(Nc1n[nH]c2nc(-c3ccco3)c(Br)cc12)C1CC1`, the inhibition rises from 4.3% to 5.28%.

First: Cn1cc(C=C2C(=O)Nc3cccnc32)c2ccccc21
Second: O=C1NC(=O)C(c2ccccc2Cl)=C1Nc1cccc(O)c1
The inhibition of the first is higher: 17.3% for the first, 7.05% for the second.

Going from `COc1ccc(-c2nn3ncccc3c2-c2ccnc(Nc3ccc(Cl)c(C(F)(F)F)c3)n2)cc1` to `CS(=O)(=O)CCNCc1ccc(-c2ccc3ncnc(Nc4ccc(OCc5cccc(F)c5)c(C(F)(F)F)c4)c3c2)o1`, the inhibition rises from -2.37% to 2.33%.

First: NC(=O)c1cccc(Nc2nccc(Nc3cccc4[nH]ncc34)n2)c1
Second: NC(=O)c1ccc(-c2nc(-c3ccccn3)c(-c3ccc4c(c3)OCO4)[nH]2)cc1
The inhibition of the first is higher: 9.11% for the first, 2.26% for the second.

Compared with `COc1ccc(-c2ccncc2)cc1C(N)=O`, `COc1ccc(-c2coc3ncnc(N)c23)cc1` is higher in inhibition: 8.58% for the first, 9.2% for the second.

Compared with `CS(=O)(=O)CCN(CC#N)Cc1ccc(-c2ccc3ncnc(Nc4ccc(OCc5cccc(F)c5)c(Cl)c4)c3c2)o1`, `COc1cccc(-n2ncc3c(N/N=C/c4cccc(F)c4)ncnc32)c1` is higher in inhibition: -4.3% for the first, -3.18% for the second.

Going from `CNC(=O)c1cncc(/C=C/c2c(Cl)cccc2Cl)c1` to `O=C1NC(=O)C(c2cccc(Cl)c2)=C1Nc1ccc(O)c(Cl)c1`, the inhibition rises from -1.56% to 6.97%.

Going from `COc1ccccc1Nc1ncc(-c2ccccc2)o1` to `COc1cc(C=NNc2ncnc3c2cnn3-c2ccccc2)ccc1O`, the inhibition falls from 5.99% to 3.72%.

Going from `CCn1c(-c2nonc2N)nc2cncc(C(=O)N3CC[C@H](N)C3)c21` to `Cc1ccc(NC(=O)c2ccnc(N3CCCC3)c2)cc1-c1ccc(C(=O)NCC2CC2)cc1`, the inhibition rises from 1.87% to 2.19%.

Compared with `COc1cc2ncn(-c3cc(OCc4ccccc4Cl)c(C(N)=O)s3)c2cc1OC`, `COc1cc2ncn(-c3cc(OCc4ccccc4C(F)(F)F)c(C(N)=O)s3)c2cc1OC` is higher in inhibition: 8.43% for the first, 13% for the second.

Compared with `Nc1ncnc2occ(-c3ccc(NC(=O)Nc4cccc(C(F)(F)F)c4)cc3)c12`, `Cc1nnc(-c2ccc(C)c(-c3ccc(C(=O)Nc4cccc(C#N)c4)cc3)c2)o1` is lower in inhibition: 38.2% for the first, 1.5% for the second.

Work on `N#Cc1c(NC(=O)c2cccc3ccccc23)sc2c1CCCC2` yielded an inhibition of 2.06%.

The molecules below were run against Fibroblast growth factor receptor 2 (Homo sapiens) (UniProt P21802). Conditions: at 0.1 µM.
Chain of Fibroblast growth factor receptor 2 (Homo sapiens) (P21802 22-821 limits assumed): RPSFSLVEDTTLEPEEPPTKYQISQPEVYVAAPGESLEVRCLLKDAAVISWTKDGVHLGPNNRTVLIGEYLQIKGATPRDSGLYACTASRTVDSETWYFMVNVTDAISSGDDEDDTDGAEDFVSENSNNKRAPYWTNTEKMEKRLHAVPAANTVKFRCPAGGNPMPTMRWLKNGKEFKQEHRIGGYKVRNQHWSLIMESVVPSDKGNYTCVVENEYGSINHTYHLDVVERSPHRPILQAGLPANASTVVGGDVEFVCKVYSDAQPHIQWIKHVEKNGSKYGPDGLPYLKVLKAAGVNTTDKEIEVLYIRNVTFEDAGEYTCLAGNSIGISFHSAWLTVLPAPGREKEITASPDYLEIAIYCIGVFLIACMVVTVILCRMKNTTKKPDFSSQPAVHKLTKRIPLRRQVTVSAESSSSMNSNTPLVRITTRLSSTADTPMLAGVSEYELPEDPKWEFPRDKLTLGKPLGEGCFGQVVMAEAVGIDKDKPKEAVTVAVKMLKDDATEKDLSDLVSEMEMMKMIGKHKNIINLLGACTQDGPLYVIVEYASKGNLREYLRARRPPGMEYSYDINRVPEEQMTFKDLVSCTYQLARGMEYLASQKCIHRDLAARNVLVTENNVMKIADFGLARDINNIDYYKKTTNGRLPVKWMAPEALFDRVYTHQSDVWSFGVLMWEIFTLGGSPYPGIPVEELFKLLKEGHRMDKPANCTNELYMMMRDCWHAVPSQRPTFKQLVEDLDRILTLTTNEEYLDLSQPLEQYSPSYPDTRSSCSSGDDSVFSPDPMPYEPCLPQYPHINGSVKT

Compared with `Fc1cccc(COc2ccc(Nc3ncnc4sc(-c5cccs5)cc34)cc2Cl)c1`, `Fc1cccc(COc2ccc(Nc3ncnc4cc(-c5ccc[nH]5)sc34)cc2Cl)c1` is lower in inhibition: 2.92% for the first, -1.83% for the second.

Going from `CC1=C(C(=O)Nc2ccc3[nH]ncc3c2)C(c2ccc(F)cc2)NC(=O)N1` (stereo unspecified) to `CC1=C(C(=O)Nc2ccc3[nH]ncc3c2)C(c2ccc(Cl)c(Cl)c2)CC(=O)N1` (stereo unspecified), the inhibition falls from 3.51% to 0.22%.

Going from `CCn1c(-c2nonc2N)nc2c(N3CCCC3)nccc21` to `CCn1c(-c2nonc2N)nc2c(C#CC(C)(C)O)nc(CN3CCCC3)cc21`, the inhibition rises from -4% to -0.04%.

Going from `NS(=O)(=O)c1ccc(N/N=C2\C(=O)Nc3ccc(C(=O)NCCc4c[nH]cn4)cc32)cc1` to `CC(C)=Cc1cccc2c1/C(=N/Nc1ccc(S(N)(=O)=O)cc1)C(=O)N2`, the inhibition falls from 7.55% to 3.88%.

Compared with `COc1cc2ncn(-c3cc(O[C@H](C)c4ccccc4Cl)c(C(N)=O)s3)c2cc1OC`, `COc1cc2ncn(-c3cc(O[C@@H](C)c4ccccc4Cl)c(C(N)=O)s3)c2cc1OC` is lower in inhibition: 12.3% for the first, 7.05% for the second.

Compared with `CN1CCC(C(=O)Nc2n[nH]c3nnc(-c4ccccc4)cc23)CC1`, `O=C(Nc1n[nH]c2nc(-c3ccco3)c(Br)cc12)C1CC1` is lower in inhibition: 5.82% for the first, 2.01% for the second.

Going from `Cn1cc(C=C2C(=O)Nc3cccnc32)c2ccccc21` to `O=C1NC(=O)C(c2ccccc2Cl)=C1Nc1cccc(O)c1`, the inhibition falls from 9.78% to 3.39%.

Going from `COc1ccc(-c2nn3ncccc3c2-c2ccnc(Nc3ccc(Cl)c(C(F)(F)F)c3)n2)cc1` to `CS(=O)(=O)CCNCc1ccc(-c2ccc3ncnc(Nc4ccc(OCc5cccc(F)c5)c(C(F)(F)F)c4)c3c2)o1`, the inhibition rises from 1.72% to 3.18%.

First: NC(=O)c1cccc(Nc2nccc(Nc3cccc4[nH]ncc34)n2)c1
Second: Cc1nn(C)c2cc(N(C)c3ccnc(Nc4cccc(S(N)(=O)=O)c4)n3)ccc12
The inhibition of the first is lower: -1.94% for the first, 5.4% for the second.

Compared with `COc1ccc(-c2ccncc2)cc1C(N)=O`, `COc1ccc(-c2coc3ncnc(N)c23)cc1` is lower in inhibition: 7.42% for the first, 3.85% for the second.

Going from `CS(=O)(=O)CCN(CC#N)Cc1ccc(-c2ccc3ncnc(Nc4ccc(OCc5cccc(F)c5)c(Cl)c4)c3c2)o1` to `COc1cccc(-n2ncc3c(N/N=C/c4cccc(F)c4)ncnc32)c1`, the inhibition falls from -1.21% to -3.24%.

`CNC(=O)c1cncc(/C=C/c2c(Cl)cccc2Cl)c1` and `O=C1NC(=O)C(c2cccc(Cl)c2)=C1Nc1ccc(O)c(Cl)c1` are the same in inhibition: 3.82% for the first, 3.82% for the second.

Compared with `COc1ccccc1Nc1ncc(-c2ccccc2)o1`, `COc1cc(C=NNc2ncnc3c2cnn3-c2ccccc2)ccc1O` is lower in inhibition: 6.35% for the first, 3% for the second.

Going from `CCn1c(-c2nonc2N)nc2cncc(C(=O)N3CC[C@H](N)C3)c21` to `Cc1ccc(NC(=O)c2ccnc(N3CCCC3)c2)cc1-c1ccc(C(=O)NCC2CC2)cc1`, the inhibition falls from 2.48% to 1.81%.

Going from `Nc1ncnc2occ(-c3ccc(NC(=O)Nc4cccc(C(F)(F)F)c4)cc3)c12` to `Cc1nnc(-c2ccc(C)c(-c3ccc(C(=O)Nc4cccc(C#N)c4)cc3)c2)o1`, the inhibition falls from 15.8% to 1.7%.

Compared with `NC(=O)c1ccc(-c2nc(-c3ccccn3)c(-c3ccc4c(c3)OCO4)[nH]2)cc1`, `COc1cc2ncn(-c3cc(OCc4ccccc4C(F)(F)F)c(C(N)=O)s3)c2cc1OC` is higher in inhibition: 0.95% for the first, 2.62% for the second.

`N#Cc1c(NC(=O)c2cccc3ccccc23)sc2c1CCCC2` showed an inhibition of 1.68%.
